Assay results taken from the supplement of paper PMC9492666.

Experiments:
HCC1937 = assay: relative cell viability, compound + erastin, vs DMSO (fraction of DMSO control); higher = less growth inhibition; details: 72 h
MDA-MB-231 = assay: as above; details: 72 h
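Also: viability read by CCK-8 kit in 96-well plates, part of a combination screen pairing lipid-metabolism-targeting compounds with erastin.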

Row | SMILES | relative cell viability (HCC1937) | relative cell viability (MDA-MB-231)
1 | CC(C)(C)NC(=O)[C@H]1CC[C@H]2[C@@H]3CC[C@H]4NC(=O)C=C[C@]4(C)[C@H]3CC[C@]12C [Finasteride] + CCOc1ccccc1-n1c(C(C)N2CCN(C(=O)COc3ccc(Cl)cc3)CC2)nc2ccccc2c1=O [erastin] | 0.873 | 0.646
2 | C[C@]12CC[C@@H](O)C[C@@H]1CC[C@@H]1[C@@H]2CC[C@]2(C)C(=O)CC[C@@H]12 [Androsterone] + CCOc1ccccc1-n1c(C(C)N2CCN(C(=O)COc3ccc(Cl)cc3)CC2)nc2ccccc2c1=O [erastin] | 0.763 | 0.564
3 | CC(O)(CC(=O)O)CC(=O)O [Meglutol] + CCOc1ccccc1-n1c(C(C)N2CCN(C(=O)COc3ccc(Cl)cc3)CC2)nc2ccccc2c1=O [erastin] | 0.708 | 0.67
4 | CC1=C(/C=C/C(C)=C/C=C/C(C)=C/C=C/C=C(C)/C=C/C=C(C)/C=C/C2=C(C)C(=O)[C@@H](O)CC2(C)C)C(C)(C)C[C@H](O)C1=O [Astaxanthin] + CCOc1ccccc1-n1c(C(C)N2CCN(C(=O)COc3ccc(Cl)cc3)CC2)nc2ccccc2c1=O [erastin] | 0.674 | 1.56
5 | CC[C@H](C)C(=O)O[C@H]1CCC=C2C=C[C@H](C)[C@H](CC[C@@H]3C[C@@H](O)CC(=O)O3)[C@H]21 [Mevastatin] + CCOc1ccccc1-n1c(C(C)N2CCN(C(=O)COc3ccc(Cl)cc3)CC2)nc2ccccc2c1=O [erastin] | 0.6 | 0.434
6 | Oc1ccc(/C=C/c2cc(O)cc(O)c2)cc1 [Resveratrol] + CCOc1ccccc1-n1c(C(C)N2CCN(C(=O)COc3ccc(Cl)cc3)CC2)nc2ccccc2c1=O [erastin] | 0.635 | 0.853
